Measured values from PubChem BioAssay AID743195 (National Center for Advancing Translational Sciences (NCATS), 2013).
The list shows a part of the results. Inconclusive results are not listed. Calls of active or inactive are those of the source. Calls come from the whole dose curve; as a rule, active = well fitted inhibition curve with a large enough effect; inconclusive = small, poorly fitted or top-dose-only effect; inactive = no such curve, though single readings can be large or run the other way.

target: Aldehyde dehydrogenase 1A1 (Homo sapiens) (UniProt P00352); assay: Extended Characterization of HPGD Inhibitors: Counterscreen Against ALDH1A1; details: recombinant ALDH1A1, NADH fluorescence, propionaldehyde/NAD+
Excerpt: The central role of HPGD is to inactivate prostaglandins such as prostaglandin E2 (PGE2) or prostaglandin D2 (PGD2). These prostaglandins are involved in a number of processes, including inflammation, differentiation, and cellular signaling, which makes HPGD an important target for pharmacological intervention. Aldehyde dehydrogenase 1 family, member A1 (ALDH1A1) catalyzes the NAD+ dependent oxidation of a variety of endogenous and exogenous aldehydes to the corresponding carboxylic acids. The enzyme is the critical step in the metabolic activation of retinoic acid, which plays an essential role as a nuclear receptor ligand. […] ALDH1A1 shares some homology with HPGD, and it served as a suitable anti-target of HPGD to determine chemical probe selectivity. The assay system is similar to the HPGD primary screening protocol. Inhibition of ALDH1A1 activity was screened by utilizing propionaldehyde as an electron donor and NAD+ as an electron acceptor/cofactor. An increase in the fluorescence intensity due to conversion of NAD+ to NADH was used to measure the enzyme activity. NIH Chemical Genomics Center [NCGC] NIH Molecular Libraries Probe Centers Network [MLPCN] MLPCN Grant: MH084681 Assay Submitter (PI): Structural Genomics Consortium
3 uL of enzyme (final concentration 50 nM) or buffer were dispensed into a 1,536-well solid-bottom black plate (Greiner Bio One, Monroe, NC) followed by pin-tool transfer (23 nL) of compound (final concentration range 324 pM to 57.2 uM) and control (Bay 11-7085 (CID-5353432), final concentration range 1.31 nM to 2.86 uM). Samples were incubated (RT, protected from light) for 15 minutes followed by a 1 uL substrate addition of NAD+ and Propionaldehyde (final concentrations of 1 mM and 80 uM, respectively). Plates were centrifuged at 1,000 rpm for 15 seconds, then read in kinetic mode on a ViewLux High-throughput CCD imager (Perkin-Elmer) equipped with standard UV fluorescence optics (340 nm excitation, 450 nm emission) for 10 minutes at 5 minute intervals. Data were normalized (Read […] - Read 10 min) against no-enzyme (positive) and enzyme-containing (neutral) wells.

Sequence of Aldehyde dehydrogenase 1A1 (Homo sapiens) (P00352 whole entry, looked up): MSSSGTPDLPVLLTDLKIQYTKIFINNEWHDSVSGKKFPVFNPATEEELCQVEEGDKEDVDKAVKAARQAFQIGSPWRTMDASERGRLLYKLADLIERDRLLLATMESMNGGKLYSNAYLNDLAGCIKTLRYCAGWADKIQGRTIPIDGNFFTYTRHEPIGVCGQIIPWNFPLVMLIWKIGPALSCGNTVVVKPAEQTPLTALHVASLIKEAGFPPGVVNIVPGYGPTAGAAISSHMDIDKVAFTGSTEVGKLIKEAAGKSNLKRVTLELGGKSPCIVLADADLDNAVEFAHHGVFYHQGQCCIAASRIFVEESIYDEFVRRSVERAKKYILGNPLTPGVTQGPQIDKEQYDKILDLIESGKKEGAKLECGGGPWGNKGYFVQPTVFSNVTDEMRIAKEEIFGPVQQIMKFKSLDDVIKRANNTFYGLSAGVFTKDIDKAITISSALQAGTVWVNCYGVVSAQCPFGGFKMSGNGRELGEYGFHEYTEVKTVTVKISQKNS

Row | SMILES | Potency
1 | FC(F)(F)c1cccc(N2CCN(C(=S)Nc3ccncc3)CC2)c1 | 27.1 µM (active)
2 | Cc1cc(C)nc(NC(=S)N2CCN(c3ccc(Cl)cc3C(F)(F)F)CC2)c1 | 7.64 µM (active)
3 | Cc1cc(C)nc(NC(=S)N2CCN(c3ccc(Cl)cc3F)CC2)c1 | 4.82 µM (active)
4 | COc1ccnc(NC(=S)N2CCN(c3ncc(C(F)(F)F)cc3Cl)CC2)c1 | 1.92 µM (active)
5 | COc1cccc(NC(=S)N2CCN(c3ccc(Cl)cc3Cl)CC2)n1 | 1.08 µM (active)
6 | Cc1cc(C)nc(NC(=S)N2CCN(c3cccc(C#N)c3)CC2)c1 | 3.83 µM (active)
7 | Cc1ccc(N2CCN(C(=S)Nc3cc(C)ccn3)CC2)cc1 | 3.83 µM (active)
8 | COc1cccc(NC(=S)N2CCN(c3ccccc3C(F)(F)F)CC2)n1 | 2.15 µM (active)
9 | Cc1cc(C)nc(NC(=S)N2CCN(c3ccc4nonc4c3)CC2)c1 | 12.1 µM (active)
10 | Cc1cc(C)nc(NC(=S)N2CCN(c3cccc(C(F)(F)F)c3)CC2)c1 | 15.2 µM (active)
